Screening results as filed in PubChem BioAssay.
The entries come from a sample that favours hits as a whole.
Artemis endo inh: Artemis endonuclease inhibitors, primary screen, biochemical, fluorescence intensity, FAM/BHQ-1 hairpin substrate; Protein artemis (Homo sapiens), Q96SD1; recombinant Artemis, quenched FAM hairpin cleavage fluorescence; inhibition, % at 10 µM; hit rate 0.78% among 30,000;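 active = at 10 µM dose, at least 30% inhibition, measured as corrected fluorescence normalized to stimulator and neutral control wells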
Starred values were filed as active, the others as inactive.

SMILES	Artemis endo inh
CCOC(=O)c1c(NC(=O)CSc2nnc3c(n2)[nH]c2ccccc23)sc2c1CCN(C)C2	42*
COc1ccc(Nc2nc(NCc3ccco3)nc(N/N=C/c3ccccc3)n2)cc1	72*
CCOC(=O)/C=c1\s/c(=C(\C#N)C(=O)OCC)n(-c2ccccc2)c1=O	31*
Cc1ccc(C(=O)NC(=S)Nc2ccc(S(=O)(=O)N3CCN(C)CC3)cc2)cc1	4
Brc1ccc(-c2cn3nc4c(nc3n2)CCCC4)cc1	31*
N#Cc1ccccc1Cn1cc(C#N)c2ccccc21	10
CCn1c(=O)c(C(=O)NCCCO)c(O)c2ccccc21	-7
c1ccc(CN2CCN(c3nc(-c4ccccc4)nc4ccccc34)CC2)cc1	4
CC1CCCCN1S(=O)(=O)c1ccc(C(=O)Nc2nnc(-c3ccccc3Cl)o2)cc1 (stereo unspecified)	32*
CCn1c(SCC(=O)c2ccc(F)cc2)nnc1-c1ccoc1C	6
CCc1c(C#N)c(SCCC(=O)Nc2ccc(F)cc2)nc2c1C(=O)CC(C)(C)C2	5
CC(=O)Nc1nc2ccc(-c3nc4ccccc4o3)cc2s1	16
Cc1ccccc1-c1nnc(SCCOc2ccc3c(C)cc(=O)oc3c2)o1	-1
COCCNC(=O)NC(=O)COC(=O)c1cc([N+](=O)[O-])ccc1Sc1nc(C)cs1	-2
COc1ccc(OC)c(NC(=O)C2COc3ccccc3O2)c1 (stereo unspecified)	-1
N=c1c(C(=O)NCc2ccccc2)cc2c(=O)n3ccccc3nc2n1Cc1ccco1	31*
CCOC(=O)N1CCC(NC(=O)CCc2nc(-c3ccc(C)cc3)no2)CC1	-2
O=C(Cc1ccsc1-c1ccccc1)NO	64*
O=C(Cn1nnc2ccccc21)C1CC1	3
CC(=O)OCCCCON1C(=O)c2ccccc2C1=O	6
CCCCCCn1c(N2CCN(c3ccccc3)CC2)nc2c1c(=O)[nH]c(=O)n2C	11
O=C(O)C(=O)/C(=C\c1cccc2ccccc12)c1ccc2ccccc2n1	30*
Cc1ccc(NC2=NCC(=O)N2Cc2ccc3c(c2)OCO3)cc1	8
CCOC(=O)C(NC(C)=O)C(OC(C)=O)c1cccc(N(CCO)CCO)c1 (stereo unspecified)	8
Cn1cccc1CC(=O)N/N=C\c1cccs1	-4
SMILES	Artemis endo inh
Cc1cc(C)c(C(N)=O)c(Nc2ccc3c(c2)OCCO3)n1	-4
CC(=O)NC(c1ccco1)c1ccc2cccnc2c1O (stereo unspecified)	-3
O=C(O)c1cc(-c2ccco2)nc2ccc(Br)cc12	42*
CCOC(=O)c1cc(C)n(S(=O)(=O)c2ccc(C)cc2)c1C	3
CCN1CCCC1CNC(=O)c1c(O)c2c([nH]c1=O)CCCC2 (stereo unspecified)	11
CCCCN(CC)S(=O)(=O)c1ccc(C(=O)Nc2nnc(-c3ccccc3Cl)o2)cc1	10
CC(C)n1c(=N)c(C(=O)NCCc2ccccc2)cc2c(=O)n3ccccc3nc21	2
c1ccc(N2CCN(c3nc(-c4ccccn4)nc4ccccc34)CC2)cc1	93*
Cc1ccccc1-c1coc2cc(O)ccc2c1=O	8
Cc1sc(NC(=O)C2CCCCC2C(=O)O)c(C(N)=O)c1-c1ccc(C(C)(C)C)cc1 (stereo unspecified)	40*
CCn1c(=O)n(CC(=O)NC2CCCC(C)C2C)c(=O)c2ccccc21 (stereo unspecified)	-2
CCN(CC)S(=O)(=O)c1ccc(N2CCN(S(=O)(=O)c3ccc4c(c3)OCCO4)CC2)nc1	10
O=C(c1ccco1)N1CCN(C(=O)c2cc(-c3ccncc3)nc3ccc(Br)cc23)CC1	11
c1ccc(-c2nc(N3CCOCC3)c3ccccc3n2)nc1	8
N=c1c2c(-c3ccccc3)c(-c3ccccc3)n(Cc3ccco3)c2ncn1Cc1ccccc1	9
O=C(c1cc2nc(-c3ccccc3)cc(-c3ccccc3)n2n1)N1CCN(C(=O)c2ccco2)CC1	6
O=C(CN1CCC(O)CC1)N1c2ccccc2C=Cc2ccccc21	1
CCOC(=O)c1cnc(SC)nc1Sc1ccccc1	17
Cc1nc(SCc2ccccc2)c(C(F)(F)F)c(=O)[nH]1	-11
O=C(C1CCCN1S(=O)(=O)c1ccc(Cl)c(Cl)c1)N1CCCCC1 (stereo unspecified)	4
CCc1ccc2[nH]c(=O)c(CN(Cc3ccccc3)Cc3nnnn3Cc3ccco3)cc2c1	21
Cc1nnsc1NC(=O)OCc1ccc(C(F)(F)F)cc1	-3
